Common to all, as to assay: NCI-60 one-dose screen, 48 h (100 = growth as untreated, 0 = no growth, -100 = all killed)
Holding throughout (settings): 10 µM unless noted

Assay [1] concerns HCT-15 colon.
Assay [2] deals with HT29 colon.
Assay [3] relates to SNB-75 CNS.
For assay [4], the system named is SNB-19 CNS.
For assay [5], the system named is U251 CNS.
In assay [6] the test system is PC-3 prostate.
For assay [7], the system named is SK-MEL-5 melanoma.
Assay [8] has as its system UACC-62 melanoma.
The subject of assay [9] is LOX IMVI melanoma.
In assay [10] the test system is SK-MEL-28 melanoma.

This is part of a sample that, as a whole, favours compounds with a hit. Of some 83,000 tested, about 20% had one in any assay.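 Each cell line was grown in a 96-well plate and treated with one concentration of compound for 48 hours. Values below 10 were considered active.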 A number with no mark means an inactive call. Calls of active or inactive are those of the source.

`CS(=O)(=O)Nc1cc(-c2ccc3ncc(C#N)c(NCc4cccc(F)c4)c3c2)cnc1Cl`: the growth in assay [1] is 5.75% (active); in assay [2] it was 9.57% (active); in [3], 45.7%; in [4], 11.9%; in [5] it was 10.3%; in assay [6], 4.17% (active). In addition, the growth in assay [7] was -96.6% (active); in [8], -20.2% (active); in assay [9], -55% (active); in assay [10], 4.56% (active).

Consider `CC1(C)CC[C@]23CC[C@]4(C)[C@H](CC[C@@H]5[C@@]6(C)CCCN(CO)C(C)(C)[C@@H]6CC[C@]54C)[C@H]2[C@H]1OC3`, for which the growth in assay [1] is 7.34% (active); in [2] it was 21%; in assay [3], 112%; in assay [4], 56.6%; in assay [5], 32.5%; in assay [6], 73.6%. Moreover, the growth in assay [7] was 100%; in assay [8], 101%; in assay [9], -80.9% (active); in [10], 103%.

`O=C(CSc1nc2ccccc2c(=O)n1-c1ccccc1)Nc1cccc(C(=O)/C=C/c2ccccc2Cl)c1`: the growth is 92.7% in [1]; 102% in [2]; 85.6% in assay [3]; 93.3% in assay [4]; 97.7% in assay [5]; 99.4% in [6]. In addition, the growth in assay [7] is 99.3%; in [8] it was 95.5%; in assay [9] it was 103%; in [10], 107%.

As for `COc1cc(-c2nn(C(C)(C)C)cc2-c2ccnc(NCCCNS(=O)(=O)c3ccc(F)cc3)n2)ccc1Cl`, the growth was 59.7% in [1]; 73.2% in [2]; 48.1% in [3]; 92.9% in [4]; 89.3% in assay [5]; 51.5% in assay [6]. Further, the growth is 85% in assay [7], 72.2% in assay [8], 74.8% in assay [9] and 89.8% in assay [10].

For `O=C(CNc1nc(-c2cccc([N+](=O)[O-])c2)cs1)Nc1cccc([N+](=O)[O-])c1`, the growth in assay [1] was 3.96% (active); in assay [2], -34.9% (active); in assay [3] it was 52.9%; in assay [4], -12.3% (active); in [5], -14.8% (active); in [6], -37.8% (active). Also, the growth in [7] is -84.5% (active); in [8], -62.6% (active); in assay [9] it was -74.3% (active); in assay [10], -24.3% (active).

For the molecule `C=C(C)[C@@H]1CC[C@]2(C(=O)NCCCCCN(CCC#N)CCC#N)CC[C@]3(C)[C@H](CC[C@@H]4[C@@]5(C)CCC(=O)C(C)(C)[C@@H]5CC[C@]43C)[C@@H]12`, the growth in assay [1] was 105%; in [2] it was 108%; in assay [3], 62.1%; in assay [4], 107%; in assay [5] it was 115%; in [6], 92.3%. The growth in assay [7] is 99.5%; in [8], 84%; in assay [9], 87.8%; in [10], 108%.

Turning to `CCN(CC)c1ccc2c(c1)Oc1nc(N)c(C#N)c(N)c1C2Sc1ccc(F)cc1` (stereo not given), the growth is -84.8% (active) in assay [1]; -42.4% (active) in assay [2]; -3.74% (active) in assay [3]; -94.9% (active) in assay [4]; -73.4% (active) in assay [5]; -74% (active) in assay [6]. For the same molecule, the growth in assay [7] was -96.2% (active); in assay [8] it was -52.5% (active); in assay [9] it was -92.6% (active); in assay [10], -62% (active).

`CN(C)CCN(C)c1ccc2ncc(C#Cc3cncc(C(=O)Nc4ccc(CN5CCN(C)CC5)c(C(F)(F)F)c4)c3)n2n1`: the growth in [1] was -25.2% (active); in assay [2] it was -66.1% (active); in assay [3], 47.9%; in assay [4], -11.3% (active); in assay [5] it was 64.1%; in assay [6], 65.2%. Besides, the growth in assay [7] is 96.4%; in assay [8] it was 93%; in assay [9], -89% (active); in assay [10] it was 105%.

On to `COc1ccc(/C(N)=N/C(N)=N/c2nc3ccccc3s2)cc1`, for which the growth in [1] was 62.6%; in assay [2], 104%; in assay [3], 23.5%; in [4] it was 86.2%; in [5], 68%; in assay [6], 62%. Besides, the growth in assay [7] was 72%; in assay [8], 59.6%; in assay [9] it was 22.8%; in assay [10], 79.6%.

`NC(N)=Nc1ccc(Oc2cccc(Nc3cccc(C(F)(F)F)c3)c2)cn1`: the growth in [1] was -64.9% (active); in assay [2], 14.6%; in assay [3] it was 33.5%; in assay [4], 1.17% (active); in assay [5], -62.7% (active); in assay [6], -74.8% (active). Moreover, the growth in assay [7] is 31.4%; in assay [8], -16.2% (active); in assay [9], -90.3% (active); in assay [10], 31.5%.

For `CNC1CCc2c(sc(NC(=O)c3ccc(C(C)(C)C)cc3)c2C(N)=O)C1` (stereo not given), the growth in [1] is 4.54% (active); in assay [2] it was -0.193% (active); in assay [3], 78.8%; in assay [4] it was 55.6%; in assay [5], 3.54% (active); in assay [6], 40%. For the same molecule, the growth in assay [7] was 83.6%; in [8], 60.5%; in [9], -88.1% (active); in [10], 63.2%.

Turning to `COc1cc2nc(Cl)nc(Nc3cccc(C4=Nc5c(N)nc(N)nc5NC(c5ccccc5)C4)c3)c2cc1OC` (stereo not given), the growth in [1] is 48.6%; in [2] it was 90.3%; in assay [3] it was 75%; in assay [4], 95.6%; in assay [5] it was 60.4%; in assay [6], 75.1%. Besides, the growth in assay [7] is 73.6%; in assay [8] it was 91.3%; in [9], 68%; in assay [10] it was 105%.

In the case of `Cc1ccc(-n2c(/C=C3\C(=O)Nc4ccccc43)ccc2CO)cc1`, the growth in [1] was 31.2%; in assay [2], 60.7%; in assay [3] it was 41.5%; in assay [4] it was 81%; in [5], 77.8%; in [6], 66.5%. In addition, the growth was 73.7% in assay [7], 50.6% in assay [8], 62.5% in [9] and 70.9% in assay [10].

As to `COc1ccc2c(c1)c(CC(=O)[Se]CC(=O)O)c(C)n2C(=O)c1ccc(Cl)cc1`, the growth in assay [1] is 93%; in assay [2], 75.5%; in assay [3], 101%; in assay [4] it was 40.7%; in [5], 62%; in [6], 93.8%. Besides, the growth in [7] was 56.7%; in assay [8], 63.6%; in [9] it was 72.1%; in [10], 90.3%.

Turning to `CN1CCN(Cc2ccc(NC(=O)c3cncc(C#Cc4cnc5ccc(OCC(C)(C)O)nn45)c3)cc2C(F)(F)F)CC1`, the growth in assay [1] was -39.2% (active); in assay [2], -22.7% (active); in assay [3], -46.1% (active); in [4] it was -8.47% (active); in assay [5], -59.3% (active); in [6], 2.2% (active). In addition, the growth in [7] is -91.8% (active); in assay [8] it was -41.1% (active); in assay [9], -91% (active); in [10] it was -38.9% (active).

For the molecule `CCn1c(SCC(=O)Nc2cccc(C(=O)/C=C/c3cc(OC)c(OC)c(OC)c3)c2)nc2ccccc2c1=O`, the growth in assay [1] was -13.9% (active); in [2] it was 1.12% (active); in assay [3], -4.22% (active); in [4], 39.9%; in assay [5], 30.1%; in assay [6] it was 46.8%. Further, the growth in assay [7] is 33.9%; in assay [8], 41.2%; in assay [9], -73.6% (active); in assay [10], 77%.

Turning to `N#Cc1cccc(/C(N)=N/C(N)=N/c2nc3ccccc3s2)c1`, the growth in assay [1] was 31.9%; in assay [2], 11.3%; in assay [3], 22.2%; in assay [4], 27.3%; in [5], 27.7%; in assay [6], 17.7%. Moreover, the growth in assay [7] is 41.5%; in assay [8], 34.5%; in [9], 46.2%; in assay [10], 65.4%.

With `O=S(=O)(NCCCNc1nccc(-c2[nH]c(-c3ccccc3)nc2-c2ccc(Cl)c(O)c2)n1)c1ccc(Br)cc1`, the growth is 13.9% in assay [1]; 39.7% in assay [2]; 73.6% in assay [3]; 49% in assay [4]; 30.7% in assay [5]; 27.1% in assay [6]. The growth in assay [7] is 0.46% (active); in assay [8], 13.2%; in assay [9], 21.6%; in assay [10] it was 17.3%.

As for `C[C@@H](Nc1c(C#N)cnc2ccc(-c3cnc(Cl)c(NS(C)(=O)=O)c3)cc12)c1ccccc1`, the growth is 10.2% in assay [1]; 11.6% in assay [2]; -30% (active) in [3]; 15.7% in assay [4]; 15.2% in assay [5]; 5.67% (active) in assay [6]. Besides, the growth in [7] is -82.8% (active); in assay [8], -12% (active); in assay [9], -24.6% (active); in [10], 5.72% (active).

On to `CN(C)C(=O)c1cc(-c2ccc3ncnc(NCc4ccccc4)c3c2)cnc1N`, for which the growth is 105% in assay [1]; 101% in assay [2]; 33.4% in assay [3]; 88.7% in assay [4]; 99% in assay [5]; 85.7% in [6]. For the same molecule, the growth in [7] was 93.9%; in assay [8], 89.3%; in assay [9] it was 75%; in assay [10], 91.4%.

In the case of `NS(=O)(=O)c1ccc(Nc2nc(N/N=C/c3ccccn3)nc(Nc3ccccc3)n2)cc1`, the growth in [1] is 17.6%; in assay [2], 6.29% (active); in assay [3] it was -25.4% (active); in assay [4] it was 9.62% (active); in assay [5], -55.2% (active); in assay [6], -7.87% (active). Further, the growth in assay [7] is -84.8% (active); in [8], -49.3% (active); in [9] it was -43.7% (active); in assay [10], -64.3% (active).

Regarding `Cc1ccc(NC(=O)c2ccc(CN3CCN(C)CC3)cc2)cc1Oc1ccc(-c2[nH]nc3ncnc(N)c23)cc1`, the growth in assay [1] is 99.4%; in [2], 12.6%; in assay [3], 75.1%; in assay [4] it was 104%; in [5] it was 86.8%; in assay [6] it was 84.5%. Also, the growth was 85.2% in assay [7], 84.3% in assay [8], 66.7% in assay [9] and 88.6% in assay [10].

These data come from PubChem BioAssay (NCI).
